Results on 40 compounds are retold here after the supplement of paper PMC13380429.

A number with no mark means an inactive call.

This assay has as its system Vero E6 infected with SARS-CoV-2. Nature of the assay: SARS-CoV-2 infection rate relative to infected DMSO; higher = more infection, active = 60 or less. The settings on record: 24 h.
Consider `Cc1cc(/C=C/c2ccc3cc(N(C)C)ccc3[n+]2C)c(C)n1-c1ccccc1` [pyrvinium-pamoate] (10 µM), for which the SARS-CoV-2 infection rate is 113%.
`CC(=O)N(CC(O)CN(C(C)=O)c1c(I)c(C(=O)NCC(O)CO)c(I)c(C(=O)NCC(O)CO)c1I)c1c(I)c(C(=O)NCC(O)CO)c(I)c(C(=O)NCC(O)CO)c1I` (stereo not given) [iodixanol] (10 µM): the SARS-CoV-2 infection rate is 114%.
As for `CN(C)CC/C=C1/c2ccccc2COc2ccccc21` [doxepin] (10 µM), the figure is 105%.
For the compound `O=C(O)c1ccccc1Nc1cc(Cl)ccc1C(=O)O` [lobenzarit] (10 µM), the SARS-CoV-2 infection rate was 113%.
With `CCCCCCNC(=O)Nc1ccc(S(=O)(=O)Nc2ccc(CCNC[C@H](O)COc3ccc(O)cc3)cc2)cc1` (10 µM), the SARS-CoV-2 infection rate is 112%.
Then `Cc1[nH]cnc1CN1CCc2c(c3ccccc3n2C)C1=O` [alosetron] (10 µM), with 98%; and `N=C(N)c1ccc(-c2ccc(-c3ccc(C(=N)N)cc3)o2)cc1` [furamidine] (10 µM), with 98%.
Then `Cc1ccccc1-n1c(CF)nc2ccc(N)cc2c1=O` [afloqualone] (10 µM), with 96%; and `CCOC(=O)c1cc(C#N)c(N2CCC(C(=O)NS(=O)(=O)Cc3ccccc3)CC2)nc1C` (10 µM), with 108%.
Take `CCn1c(=O)[nH]c2cc(Cl)c(Cl)cc21` (10 µM): the SARS-CoV-2 infection rate is 83.5%.
As for `C[C@@H](C1=C(CCN(C)C)Cc2ccccc21)c1ccccn1` (racemic) [dimetindene] (10 µM), the figure is 94.8%; as for `Cc1cnc(-c2cc(N3CCN(C(=O)CCS(C)(=O)=O)CC3)ncc2Cl)c(C)c1` (10 µM), 105%; as for `CCc1c(C(=O)NCCc2ccc(N3CCCCC3)cc2)[nH]c2ccc(Cl)cc12` (10 µM), 124%.
As for `C=CC(=O)N1CCN(C(=O)CNc2cc(I)c(Cl)cc2O)CC1` [K-Ras(G12C)-inhibitor-12] (10 µM), the figure is 111%; as for `CN1[C@@H]2C[C@@H](OC(=O)[C@H](CO)c3ccccc3)C[C@H]1[C@@H]1O[C@@H]12` (10 µM), 97.5%.
Take `C=C(c1ccc(C(=O)O)cc1)c1cc2c(cc1C)C(C)(C)CCC2(C)C` [bexarotene] (10 µM): the SARS-CoV-2 infection rate is 108%.
`N#Cc1ccc(Cn2cncc2CN2CCN(c3cccc(Cl)c3)C(=O)C2)cc1` (10 µM): the SARS-CoV-2 infection rate is 95%.
For `C/C(=N\NC(=O)C(NC(=O)c1ccccc1)c1n[nH]c(=O)c2ccccc12)c1cccc(Br)c1` (stereo not given) (10 µM), the SARS-CoV-2 infection rate is 98.5%.
As to `FC(F)(F)c1ccccc1-c1cc(C(F)(F)F)c2[nH]c(C3=NOC4(CCCCC4)C3)nc2c1` (10 µM), the SARS-CoV-2 infection rate is 104%.
Turning to `O=c1[nH]ccc2cc(OC3CCNCC3)ccc12` (10 µM), the SARS-CoV-2 infection rate is 110%.
Then `CC(C)Nc1cc(-c2c[nH]c(C(=O)N[C@H](CO)c3cccc(Cl)c3)c2)c(Cl)cn1` (0.833333 µM), with 109%; and `C=CC1=C(C)C2=CC3=NC(=C(CC(=O)O)C4=NC(=C(C)C4=C(O)O)C=c4[nH]c(c(C)c4CC)=CC1=N2)C(CCC(=O)O)C3C` (stereo not given) [chlorophyllin] (10 µM), with 94%.
Regarding `Cc1cnc(C(=O)N[C@H]2CCCCC/C=C\[C@@H]3C[C@@]3(C(=O)NS(=O)(=O)C3CC3)NC(=O)[C@@H]3C[C@@H](Oc4nc5ccccc5c5ccccc45)CN3C2=O)cn1` [paritaprevir] (10 µM), the SARS-CoV-2 infection rate was 98%.
`C[C@]12CC[C@@H]3c4ccc(O)cc4CC[C@H]3[C@@H]1C[C@@H](O)[C@@H]2O` [estriol] (10 µM): the SARS-CoV-2 infection rate is 108%.
As for `COc1nc(N)nc2c1ncn2[C@@H]1O[C@H](CO)[C@@H](O)[C@@H]1O` [nelarabine] (10 µM), the figure is 109%; as for `CC1=CC[C@@H](C(C)(C)O)C[C@@H]1O` [sobrepin] (10 µM), 114%.
As for `CN(C)CCc1c[nH]c2ccc(Cn3cncn3)cc12` [rizatriptan] (10 µM), the figure is 114%.
Then `C1CCC(/N=C(\NC23CC4CC(CC(C4)C2)C3)N2CCOCC2)CC1` (10 µM), with 110%; and `CCCNC(=O)Nc1ccc(Oc2ncnc3cc(OC)c(OC)cc23)cc1Cl` (10 µM), with 108%; and `CCS(=O)(=O)c1cccc(-c2cc(C(=O)NC3CCN(C)CC3)c(C)c3[nH]c4ncc(C)cc4c23)c1` (0.833333 µM), with 105%.
In the case of `N#CCC(=O)NN` [cyacetacide] (10 µM), the SARS-CoV-2 infection rate is 102%.
As to `NS(=O)(=O)c1cc2c(cc1C(F)(F)F)NC(Cc1ccccc1)NS2(=O)=O` (stereo not given) [bendroflumethiazide] (10 µM), the SARS-CoV-2 infection rate was 87.5%.
In the case of `CCN1/C(=C/C(C)=O)Sc2ccc(OC)cc21` (10 µM), the SARS-CoV-2 infection rate was 108%.
With `O=S(=O)(N[C@H](CO)C(C(F)(F)F)C(F)(F)F)c1ccc(Cl)s1` [begacestat] (10 µM), the SARS-CoV-2 infection rate is 98%.
`CC1(CN2CCC(n3c(=O)[nH]c4ccccc43)CC2)OCc2ccccc2-n2cccc21` (stereo not given) [zaldaride] (10 µM): the SARS-CoV-2 infection rate was 112%.
Then `O=C(NNc1nc2cc(F)ccc2n2cccc12)c1cnccn1` (10 µM), with 105%.
With `O=C(O)/C=C(/CC(=O)O)C(=O)O` [cis-aconitic-acid] (10 µM), the SARS-CoV-2 infection rate is 110%.
For the compound `c1cc(-c2sc(-c3ccncc3)c(-c3ccncc3)c2-c2ccncc2)ccn1` (10 µM), the SARS-CoV-2 infection rate is 93%.
Then `NC(=O)C(c1ccccc1)(c1ccccc1)[C@@H]1CCN(CCc2ccc3c(c2)CCO3)C1` [darifenacin] (10 µM), with 106%.
With `O=S(=O)(c1ccccc1)N(CC(F)(F)F)c1ccc(C(O)(C(F)(F)F)C(F)(F)F)cc1` (10 µM), the SARS-CoV-2 infection rate was 104%.
